Most compounds without a hit are left out; they make up all but 9.3% or so of the library.
Rab9 prom act = activators of Rab9 promoter. Huh7 Rab9 promoter-luciferase reporter, luminescence, 24 h. Potency, µM (doses to about 9.22 µM), inactives show top-dose activation, negative = inhibition, hits mostly activators. hit rate 2.8% among 320,000; also: % of control where 0% means no effect; nearly all actives have a fitted effect of over 60% in size
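Promoter activation is measured as luciferase luminescence in Huh7 cells stably transfected with a Rab9 promoter–luciferase construct, following 24 h compound exposure at 37 °C and 10 min reagent incubation at ambient temperature.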
SMN2 splice enh = increases expression of the SMN2 splice variant; HEK293 SMN2-luciferase splicing reporter, luminescence, 30-36 h; Potency, µM (top dose mostly 46.1 µM), for the others: top-dose activity change, positive = activation, usual class: activators; hit rate 2.8% among 210,000; AID 1458; also: % of control where 0% means no effect; nearly all actives have a fitted effect of over 55% in size
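qHTS luciferase splicing reporter: luminescence rises when SMN2 exon 7 is included in transfected HEK293 cells. Compound exposure lasted 30-36 h at 37C, with 4.5 mM final sodium butyrate as control, followed by a ONE-Glo read.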
FLuc modulator = firefly luciferase modulation, counter-screen for miR-21 project; P08659; purified FLuc, Km substrates, luminescence inhibition; hit rate 6.9% among 360,000; Potency, µM (top dose mostly 57.5 µM), without a hit: top-dose activity change, negative = inhibition, usual class: inhibitors;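 also: plate controls were vehicle for no effect and reference inhibitor for full effect; nearly all actives have a fitted effect of over 55% in size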
Target sequence (P08659 whole entry, looked up): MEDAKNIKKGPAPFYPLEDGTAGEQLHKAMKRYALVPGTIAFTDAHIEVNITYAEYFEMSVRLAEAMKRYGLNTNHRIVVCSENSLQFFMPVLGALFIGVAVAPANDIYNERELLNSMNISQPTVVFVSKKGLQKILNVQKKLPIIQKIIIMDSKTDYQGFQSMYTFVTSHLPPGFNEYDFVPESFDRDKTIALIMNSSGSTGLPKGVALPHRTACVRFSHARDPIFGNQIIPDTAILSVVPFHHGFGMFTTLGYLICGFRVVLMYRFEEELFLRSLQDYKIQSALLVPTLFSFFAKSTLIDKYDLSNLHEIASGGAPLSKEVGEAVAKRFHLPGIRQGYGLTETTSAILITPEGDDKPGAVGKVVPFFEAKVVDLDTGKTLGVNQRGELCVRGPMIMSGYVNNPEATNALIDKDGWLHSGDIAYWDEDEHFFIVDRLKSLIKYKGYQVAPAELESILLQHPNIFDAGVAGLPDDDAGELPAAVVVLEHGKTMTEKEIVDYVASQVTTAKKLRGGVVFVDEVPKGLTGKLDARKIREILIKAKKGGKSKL
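Purified P. pyralis luciferase (10nM final) with 10uM D-luciferin and 10uM ATP (Km levels) in 50mM Tris acetate pH 7.5, 10mM Mg acetate, 0.01% Tween-20, 0.05% BSA; qHTS 6-point titration, ~60 µM downward; luminescence read.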
ELG1 genotox = genotoxicity induction in ELG1-luciferase HEK293T cells | HEK293T ELG1-luciferase reporter, luminescence, 16 h | Potency, µM (highest dose often 46 µM), for the others: at the top dose activity change, positive = activation, hits mostly activators | hit rate 1.3% among 330,000 | AID 504466; also: % of control where 0% means no effect; nearly all actives have a fitted effect of over 60% in size
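DMSO vehicle served as control against compound-treated ELG1-luciferase HEK293T cells; exposure lasted 16 hr at 37 °C and 5% CO2, followed by ONE-Glo luminescence detection after 30 min.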
NPC1 prom act = NPC1 promoter activation | Potency, µM (highest dose often 9.22 µM), inactives show at the top dose activation, usual class: activators | Huh7 NPC1 promoter luciferase reporter, 24 h | hit rate 2.4% among 320,000; also: % of control where 0% means no effect; nearly all actives have a fitted effect of over 60% in size
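Cells: Huh7 expressing luciferase under the NPC1 promoter, 1500/well. Seeded 2 h, compound added, incubated 24 h at 37 °C. Luciferase reagent, 10 min ambient, then luminescence.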
ELG1 DNA repair = ELG1-dependent DNA repair inhibition. Potency, µM (top dose mostly 46.1 µM), for the others: at the top dose activity change, negative = inhibition, most hits filed as inhibitors. HEK293T ELG1-luciferase reporter, luminescence, 16 h; DNA damage induced by 5-fluorouridine. hit rate 2.3% among 330,000; also: % is scaled to controls: 0 for no effect and ±100 for the full control effect; nearly all actives have a fitted effect of over 55% in size
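Cells (2,000 per well) received 5-fluorouridine plus test compound or DMSO and were incubated 16 hr at 37 °C, 5% CO2. Luciferase activity was read by luminescence 30 min after ONE-Glo addition; signal suppression marked inhibition of damage-induced ELG1 function.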
Numbers without * were called inactive; ? = inconclusive; nt = no result shown; [ ] = another dose, or the depositor's remark. Calls follow the shape of the dose curve; as a rule, active = well fitted curve in the direction sought with a large enough effect; inconclusive = small, poorly fitted or top-dose-only effect, or another doubt; inactive = no such curve, though single readings can be large; an effect the other way counts as inactive or inconclusive. Potency is read from the fitted curve at half-maximal effect.

SMILES	Rab9 prom act	SMN2 splice enh	FLuc modulator	ELG1 genotox	NPC1 prom act	ELG1 DNA repair
COc1cc(CN(C2CCCCC2C)S(=O)(=O)c2ccc(S(=O)(=O)NC3CC3)cc2)cc(OC)c1OC (centres undefined)	-6.7%	-15.8%	3.7%	-9.8%	-6.5%	18.4µM*
Cc1csc(NC(=O)CSc2nc(C)nc3c2c(=O)n(C)c(=O)n3C)n1	-2.2%	-49.2%	-0.3%	-21.5%	-2.2%	20.6µM*
Cc1csc2c(=O)sc(NC(=O)c3ccc(F)cc3)nc12	-0.8%	nt	0.5%	1.8%	0.3%	13.3%
COC(c1ccccc1)c1nc2ccccc2[nH]c1=O (centres undefined)	1.1%[1.84 µM]	nt	-0.2%	3.7%	-2.1%	?
Fc1ccccc1CSCc1nc2ccccc2[nH]1	2.82µM*	10µM*	16.9µM*	?	3.98µM*	?
O=C(NN=C1CCCC1)c1ccc(Cl)cc1	15.8%	nt	-3.3%	-1.0%	14.5%	-21.6%
CSc1ccc(/C=C/c2nc3ccccc3n2S(=O)(=O)c2cccc(Cl)c2)cc1	nt	?	0.0757µM*	nt	nt	nt
Cc1cc(C)c(C#N)c(SCC(=O)Nc2c(C)n(C)n(-c3ccccc3)c2=O)n1	nt	nt	nt	3.0%	nt	-3.5%
CC(=O)c1cc(-c2ccccc2)[nH]c1N1CCOCC1	1.0%	12.4%	2.2%	1.5%	-1.0%	11.4%
C[C@@H](C(=O)NCc1nc2ccccc2[nH]1)[C@@H]1C[C@@]1(C)[C@@H](NC(=O)OCc1ccccc1)c1ccccc1	nt	-23.5%	nt	nt	nt	nt
CC1CC(C)CN(c2ccc(-n3cnnn3)cc2[N+](=O)[O-])C1 (centres undefined)	-4.5%	-5.8%	5.0%	4.5%	-7.7%	-6.1%
Oc1csc(Cc2nc(-c3ccccc3F)cs2)n1	5.01µM*	?	-18.4%	-4.0%	?	?
Cc1cc(C(=O)O)ccc1-c1ccc(/C=C2\NC(=O)N(Cc3ccc(F)cc3)C2=O)o1	-1.9%	nt	-8.1%	-4.5%	-2.8%	-12.8%
CCCc1nn2c(C)c(-c3ccccc3)nc2s1	nt	26.4%	1.51µM*	nt	nt	nt
Cc1ccc(-c2cc(C(=O)Nc3cc(C)on3)c3ccccc3n2)c(C)c1	6.8%	-12.0%	?	0.5%	1.1%	-1.8%
CCOC(=O)c1cnc2cc(-c3ccc(Br)cc3)nn2c1C	2.82µM*	nt	?	?	?	?
CCc1ccc(OCc2cnc(Cl)s2)cc1	23.4%	9.9%	21.3µM*	?	18.5%	?
Cc1c(C(=O)N2CCCC2)oc2ccc(Br)cc12	2.9%	nt	?	24.9%	5.4%	?
COc1ccc(C2CC(C(F)(F)F)n3nc(C(=O)O)cc3N2)cc1 (centres undefined)	2.4%	nt	-13.5%	-0.5%	0.5%	12.1%
O=C(O)COc1ccc2c(c1)O/C(=C\c1cccs1)C2=O	-0.9%	nt	1.9µM*	1.2%	-4.9%	14.8%
O=C(NC1=NCCS1)c1sc2ccccc2c1Cl	1.12µM*	12.6µM*	2.13µM*	2.91µM*	1.26µM*	?
Cc1cc(C)nc(SCc2csc(-c3ccccc3)n2)n1	1.41µM*	5.01µM*	3.38µM*	4.61µM*	2.51µM*	?
O=C(CSc1nnc(-c2ccccn2)o1)Nc1ccccc1F	0.794µM*	nt	1.7%	?	0.447µM*	?
NS(=O)(=O)c1ccc(CCNCC(=O)NCc2ccccc2Cl)cc1	-6.3%	nt	-2.3%	-0.9%	-1.6%	-8.2%
CCC(CO)Oc1cc(NCc2ccccc2C(F)(F)F)c2ncn(C(C)C)c2c1 (centres undefined)	nt	nt	nt	-5.9%	nt	23.1µM*
SMILES	Rab9 prom act	SMN2 splice enh	FLuc modulator	ELG1 genotox	NPC1 prom act	ELG1 DNA repair
Cc1ccc(N2C(S)=C(C#N)C(=O)NC23CCCCC3)cc1	-4.5%	19.0%	16.9µM*	1.0%	-2.3%	?
Nc1nc(N)c(N=Nc2ccc(Cl)cc2)c(=O)[nH]1	3.5%	7.3%	-13.2%	-0.2%	-2.9%	13.7%
CC(C)COc1ccc(-c2nnc(-c3ccco3)o2)cc1	0.316µM*	3.98µM*	1.07µM*	?	0.447µM*	?
O=C(N/N=C(/c1ccccc1)c1ccncc1)c1ccc2c(c1)OCO2	2.3%	-11.8%	-2.1%	-0.8%	-0.5%	-28.2%
CC(C)COc1ccc(C(=O)Nc2ccccc2[N+](=O)[O-])cc1	?	15.8µM*	?	?	?	?
COCCCNC(NC(=O)c1ccc(Br)cc1)C(Cl)(Cl)Cl (centres undefined)	-3.4%	nt	4.0%	-5.7%	-0.3%	-8.8%
COc1ccc(NS(=O)(=O)c2c(C)nc3scc(C)n3c2=O)cc1	nt	-21.6%	0.5%	nt	nt	nt
C/C(=N/N1CCN(c2ccccc2)CC1)c1cccc([N+](=O)[O-])c1	?	0.9%	-16.6%	6.0%	8.6%	-3.3%
CSc1cccc(NC(=O)Nc2ccccc2OCc2cc(=O)n3cc(C)ccc3n2)c1	nt	nt	3.01µM*	nt	nt	nt
CCCCn1c(NCCO)nc2ccccc21	-2.2%	15.9%	-0.5%	4.7%	-3.2%	4.0%
COc1ccc(-c2csc(-c3c(N)c(C(=O)c4ccccc4)n4ccccc34)n2)cc1	nt	14.9%	-2.3%	nt	nt	nt
COC(=O)Cc1ccc(NC(=S)N2CCCC(CO)C2)cc1 (centres undefined)	?	nt	0.849µM*	?	?	?
COc1ccc(NC(=O)Nc2cccnc2)c(OC)c1	-2.0%	7.2%	-10.2%	2.8%	0.9%	7.5%
CCSc1nc2c(c(=O)[nH]c(=O)n2C)n1Cc1ccc(Cl)cc1	-1.1%	3.7%	0.7%	15.1%	-0.5%	?
Cc1ccc(C2=NN(C(=O)c3ccco3)C(O)(C(F)(F)F)C2)cc1 (centres undefined)	-2.0%	nt	19µM*	-1.7%	-1.2%	-19.2%
O=C(CN1CCCCC1)Nc1nc(-c2ccc(F)c(F)c2)cs1	?	nt	?	-18.6%	?	?
N/C(=N\OC(=O)c1cccc(Cl)c1)c1cccnc1	10.5%	11.3%	6.75µM*	10µM*	17.0%	?
CCOc1cccc(-c2nnc3n2N=C(c2cc(OC)ccc2OC)CS3)c1	-13.6%	-66.4%	-0.3%	-1.1%	-31.9%	5.17µM*
CC(C)(C)c1ccc(C(=O)Nc2ccc(Oc3cccnc3)nc2)cc1	-40.0%	nt	8.49µM*	-10.2%	-26.5%	2.06µM*
CCOC(=O)c1cnc(Nc2nc3ccccc3o2)nc1CSC(=S)N(CC)CC	13.4%	-7.2%	-11.1%	0.4%	7.7%	?
COc1cccc(NC(=O)CSc2nnc(NC(=O)NC3CCCCC3)s2)c1	nt	nt	1.51µM*	nt	nt	nt
O=C(c1cc(-c2ccccc2Cl)on1)N1CCN(C(=O)c2ccco2)CC1	-2.6%	5.3%	19µM*	0.8%	0.9%	23.6%
CC1=NOC(=O)/C1=C\c1ccc(-c2ccc(Br)cc2)o1	-2.6%	-41.3%	8.49µM*	-3.1%	-11.2%	-2.9%
O=C(CCCc1ccccc1)NC1CC1	-5.2%	-1.2%	0.9%	-0.1%	-3.9%	5.6%
